Bioassay records: PubChem, several laboratories
CYP2C9 inhib: blockers of cytochrome P450 2C9 activity – biochemical, luminescence, ADME assay, primary screen | CYP2C9 Supersomes, luciferin-H conversion | inhibition, % at 5 µM | actives 20% (n = 96,000);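 active = blocking of liver enzyme CYP2C9 beyond about 50% at 5 µM, limit read from the data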
CYP2C9 act: human CYP2C9 activators, primary screen, biochemical, luminescence. Cytochrome P450 2C9 (Homo sapiens), P11712. recombinant CYP2C9, luciferin-H conversion; hits give high values; factor 1 = untreated enzyme, 0 = blocked. activation factor at 5 µM. actives 1.4% (n = 96,000);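 active = activation factor of 2 or more for CYP2C9 at a 5 µM dose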
CYP2C19 act: human CYP2C19 activators, primary screen, biochemical, luminescence; Cytochrome P450 2C19 (Homo sapiens), P33261; recombinant CYP2C19, luciferin-H EGE luminescence; hits give high values; 0 = fully inhibited enzyme, 1 = untreated enzyme; activation factor at 5 µM; 96,000 tested, under 10 active; AID 1025, 2008;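 active = activation factor of at least 2 at 5 µM in the primary screen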
Target sequence (P33261 whole entry, looked up): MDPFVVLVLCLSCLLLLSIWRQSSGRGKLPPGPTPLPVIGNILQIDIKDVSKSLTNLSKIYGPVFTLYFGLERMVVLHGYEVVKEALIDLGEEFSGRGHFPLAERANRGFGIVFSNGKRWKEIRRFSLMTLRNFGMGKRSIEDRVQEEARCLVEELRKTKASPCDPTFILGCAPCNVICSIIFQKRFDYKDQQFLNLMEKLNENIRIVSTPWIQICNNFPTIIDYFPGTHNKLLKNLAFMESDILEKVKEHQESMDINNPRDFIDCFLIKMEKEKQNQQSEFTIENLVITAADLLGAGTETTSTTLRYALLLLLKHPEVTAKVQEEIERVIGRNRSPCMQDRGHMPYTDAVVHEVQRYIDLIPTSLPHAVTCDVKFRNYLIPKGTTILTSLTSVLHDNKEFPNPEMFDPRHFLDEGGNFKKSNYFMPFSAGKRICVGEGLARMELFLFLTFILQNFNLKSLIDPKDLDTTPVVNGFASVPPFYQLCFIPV
Cav32 inh: Cav3.2 calcium influx blockers – cell-based, Fluo-4 calcium fluorescence, FDSS, MLSMR library, primary screen; B-score at 10 µM; Voltage-dependent T-type calcium channel subunit alpha-1H (Homo sapiens), O95180; actives 4% (n = 100,000); Cav3.2-expressing cells; hits give low values; AID 449739, 2010;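 active = single-dose well whose peak fluorescence ratio is a statistical outlier from its plate by either plate-standardised score or position-corrected B-score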
CYP2C19 inh: blockers of cytochrome P450 2C19 activity – biochemical, luminescence, ADME assay, primary screen; inhibition, % at 5 µM; P33261; actives 21% (n = 96,000); CYP2C19 Supersomes, luciferin-H EGE luminescence, 30 min;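 active = CYP2C19 inhibition above a set limit at 5 µM in the primary screen, cut at about 50% in these data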
A number is an active result; - = inactive; . = no result shown. A selection: hits, their analogues and other compounds. The true share with any hit is near 27%.

SMILES	CYP2C9 inhib	CYP2C9 act	CYP2C19 act	Cav32 inh	CYP2C19 inh
CC(C)N(Cc1nc(-c2ccccc2)no1)C(=O)c1ccc2c(c1)OCO2	-	-	-	-	69
CCCc1ccc(Oc2cn[nH]c2-c2ccc(O)c(C)c2O)cc1	99	-	-	-	98
CCOC(=O)C(CC)(CC)/C(C)=N/NC(=O)CC#N	-	-	-	-	72
O=C1C=C(c2ccc(F)nc2)CCC1	.	.	.	-	.
CCOC(=O)CSC1=C(C#N)C(c2ccccc2OCC)C(C(=O)OCC)C(=O)N1 (centres undefined)	84.5	-	-	-	98.8
CCOC(=O)C(C)(C)C(=O)C(C)(C)C(O)c1ccccn1 (centres undefined)	-	-	-	-	51
CCOc1cc(NC(=O)c2ccco2)c(OCC)cc1NC(=O)CCC(=O)NCc1cccnc1	-	-	-	-	-
CN1c2ccccc2C(O)=C(C(=S)Nc2ccc(Cl)cc2)S1(=O)=O	97	-	-	-7.4	-
CN1C(=O)C(O)(CC(=O)c2ccncc2)c2ccccc21 (centres undefined)	-	-	-	-	-
Cc1ccc2[nH]c(=O)c(C(c3nnnn3C3CCCC3)N(Cc3cccnc3)Cc3ccco3)cc2c1 (centres undefined)	-	-	-	-	-
Cc1ccc2oc(=O)c3cnn(CC(=O)NCCCOC(C)C)c3c2c1	-	-	-	-	-
CCOC(=O)C(C(=O)OCC)C1CCS(=O)(=O)C1 (centres undefined)	.	.	.	-	.
O=C(Nc1ccc(OC(F)(F)F)cc1)c1n[nH]c(Cn2cncn2)n1	-	-	-	-	-
Cc1ccc(CNC(=O)Cn2c([N+](=O)[O-])cnc2C)cc1	-	-	-	-	-
Cc1ccc(C(=O)CSc2nnc(-c3ccccc3)o2)cc1	.	.	.	-	.
C#Cc1ccc([C@H]2C=C(C(=O)NCc3ccccc3)O[C@@H](OCc3ccc(CO)cc3)C2)cc1	.	.	.	-	.
CCCc1cc(C(N)=O)c(NC(=O)c2ccoc2C)s1	88	-	-	-	67
CCSc1c(-c2ccccc2)nc2c(C)cccc2c1C(=O)O	78.4	-	-	-	-
CCc1ccc(S(=O)(=O)NCCc2csc(-c3cccnc3)n2)s1	89.4	-	-	-	94.2
O=C1c2cccc(O)c2C(=O)c2c(O)cccc21	.	.	.	-	.
CCCC(=O)Nc1cccc(-c2nc3ccccc3o2)c1	-	-	-	-	-
CC(CCCCC(=O)Nc1ccc(C(F)(F)F)cc1)NCCc1cnc[nH]1 (centres undefined)	.	.	.	-	.
Cc1nnc(SCCn2c(N3CCCC(C)C3)nc3c2c(=O)n(C)c(=O)n3C)s1 (centres undefined)	-	-	-	-	-
O=C(NC1CCN(C(=O)N2c3ccccc3Sc3ccccc32)CC1)c1ccccc1Cl	-	-	-	-	-
CCOC(=O)c1cnc(-c2ccccc2)nc1Oc1ccccc1	-	-	-	-	-
SMILES	CYP2C9 inhib	CYP2C9 act	CYP2C19 act	Cav32 inh	CYP2C19 inh
COc1cc(NC(=O)c2nccn2C)cc(C(=O)Nc2cccc(C(F)(F)F)c2)c1	.	.	.	-	.
O=S(=O)(N1CCCCC1)N1CCCN(S(=O)(=O)N2CCCCC2)CC1	50	-	-	-	-
CCOC(=O)c1ccc(CSc2nnc(-c3ccncc3)n2N)cc1	-	-	-	.	68
CCC1=NN(C(=O)C(=O)NCCc2ccccc2)C(O)(C(F)(F)F)C1 (centres undefined)	-	-	-	-	-
CS(=O)(=O)N(Cc1ccccc1F)c1ccccc1	.	.	.	-	.
O=C(NC1CCCCNC1=O)c1ccc(Cl)cc1 (centres undefined)	52	-	-	-	-
Cn1c(=O)cc(SCC(=O)N2CCN(c3ccccn3)CC2)c2ccccc21	62	-	-	-	-
Cc1nc2ccccc2nc1CSc1nnc(N)s1	-	-	-	-	53.7
O=C(O)CC(CNS(=O)(=O)c1ccccc1)c1ccccc1 (centres undefined)	-	-	-	-	-
CCN(CC)CCCN(C(C)=O)c1nc(-c2cc(OC)ccc2OC)cs1	-	-	-	.	-
c1ccc(-n2ncc3c(NCc4cccnc4)ncnc32)cc1	68.7	-	-	-	-
Cc1ccc(/C=C/C(=O)Nc2ccc([N+](=O)[O-])cc2)o1	-	-	-	-	-
CCn1c(NCc2cccs2)nc2ccccc21	-	-	-	-	57.4
CCCCOC(=O)CSc1nc(N)c(C#N)c(-c2ccc(OCC)cc2)c1C#N	-	-	-	-	-
CCCOC(=O)c1ccc(-n2nnnc2SCC(=O)N2CCCCC2)cc1	-	-	-	-	-
CC(=O)c1c(C)[nH]c(C(=O)Nc2ccc(C)c(C)c2)c1C	65	-	-	-	-
Cc1nc2nc(CSc3ccc(Cl)cc3)cc(=O)n2[nH]1	55	-	-	-	-
COc1ccc(NC(C)C(=O)Nc2ccc(C(C)(C)C)cc2)cc1Cl (centres undefined)	90	-	-	-6	94
COc1ccccc1-n1cnnc1SCC(=O)c1ccc[nH]1	-	-	-	-	58.7
COc1cc(OC)cc(C(=O)Nn2c(C)nc3ccccc3c2=O)c1	52.6	-	-	-	-
C=CCNC(=O)c1ccccc1NS(=O)(=O)c1ccccc1	-	2.3	-	-	68
COc1ccccc1N1CCN(C(=O)C2CCN(S(=O)(=O)c3ccc(Cl)cc3)CC2)CC1	-	-	-	-	-
Cc1ccc(S(=O)(=O)Oc2ccc(/C=C(/NC(=O)c3ccccc3)C(=O)Nc3ccccc3)cc2)cc1	59	-	-	-5	-
O=C(CSc1nc(Cc2ccccc2)nc2ccccc12)Nc1ccc2c(c1)OCCO2	-	-	-	-	-
CSc1nc2nccc(-c3ccc(Oc4ccccc4)cc3)n2n1	56.5	-	-	-	50.7
COc1ccc2c(c1)CCc1c(C(=O)N3CCCCCC3)noc1-2	-	-	-	-	-
Cc1ccc(C(CC(=O)N2CCCC2)c2ccccc2)c(O)c1C (centres undefined)	96	-	-	.	96
c1ccc(-c2csc(Nc3nc(N4CCOCC4)nc(N4CCOCC4)n3)n2)cc1	-	-	-	-	-
O=C(CSc1nnnn1Cc1ccccc1)Nc1ccc2c(c1)OCCO2	83.4	-	-	-	82.3
CS(=O)(=O)N(Cc1ccccc1)c1ccc(C(=O)Nc2ccc3c(c2)OCO3)cc1	-	-	-	-	-
